Molecules are shown by their SMILES. Compounds without any hit were thinned out: in the full panel of roughly 79,000, 15% have a hit. A number with no mark means an inactive call. Active and inactive are the calls of the source. Cut-off read from the data, not from the text of the source: active = growth inhibition above about 70%; inactive = the rest.

We go through 19 compounds from PubChem BioAssay (NCI).

Test [1] in a line: NCI Yeast Anticancer Drug Screen. Data for the rad50 strain (AID 155).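 Note: 0% = growth of vehicle-only cultures of the same strain.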 Conditions: S. cerevisiae rad50 strain growth inhibition; at 50.0 µM; hits give high values. The essentials: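 Vehicle-treated cultures provide the reference for the growth inhibition reported for compound-exposed, repair-deficient yeast.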
Test [2] in a line: NCI Yeast Anticancer Drug Screen. Data for the mec2-1 strain (AID 157). Conditions: S. cerevisiae mec2-1 strain, at 50.0 µM, hits give high values. In outline: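 Yeast mec2-1 mutant treated with compound. Readout: growth inhibition vs vehicle controls.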
Test [3] can be described thus: NCI Yeast Anticancer Drug Screen. Data for the sgs1 mgt1 strain (AID 161).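 Note: 0% = growth of cultures given vehicle only.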 The following applies: S. cerevisiae sgs1 mgt1 strain, at 50.0 µM, hits give high values. In outline:
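Genetically altered yeast, compound exposure, growth inhibition relative to vehicle.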

Test [4] can be described thus: NCI Yeast Anticancer Drug Screen. Data for the cln2 rad14 strain (AID 165).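 Note: 0% = growth equal to vehicle treated cultures.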 Conditions: S. cerevisiae cln2 rad14 strain, at 50.0 µM, hits give high values. The essentials: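 cln2 rad14 yeast strain; compound exposure; growth inhibition read vs vehicle controls.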
A short description of test [5]: NCI Yeast Anticancer Drug Screen. Data for the bub3 strain (AID 167). Conditions: S. cerevisiae bub3 mutant strain, at 50.0 µM, hits give high values. The essentials: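 Mutant yeast screening strain plus compound; vehicle-treated cultures serve as the 0% inhibition reference.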
Test [6] in a line: NCI Yeast Anticancer Drug Screen. Data for the mlh1 rad18 strain (AID 175). Conditions: S. cerevisiae mlh1 rad18 strain growth inhibition; at 50.0 µM; hits give high values. In outline: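 Yeast w/ defined DNA-repair lesions; compound exposure; growth vs vehicle controls → % inhibition.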

As for `CN(C)c1ccccc1C(=O)NNC(=S)Nc1ccccc1`, the growth inhibition in test [1] was 20.9%; in test [2], -1.75%; in test [3] it was 42.7%; in test [4] it was -13.1%; in test [5], 30.4%; in test [6], 19.4%.

On to `CCOc1c(Cl)cc(Cl)cc1C(c1ccc(Cl)cc1S(=O)(=O)O)c1cc(Cl)cc(Cl)c1OCC`, for which the growth inhibition was 99.2% (active) in test [1]; 99.3% (active) in test [2]; 99.6% (active) in test [3]; 98% (active) in test [4]; 99% (active) in test [5]; 99.2% (active) in test [6].

With `Nc1ccc2cccc(O)c2c1`, the growth inhibition in test [1] was 44.1%; in test [2], 24.2%; in test [3] it was 12.9%; in test [4], -9.4%; in test [5], 34.2%; in test [6] it was 32.4%.

With `CCCCNCCCNCCCC`, the growth inhibition in test [1] is 4.95%; in test [2], -3.4%; in test [3] it was 0.65%; in test [4], -0.7%; in test [5] it was 25.5%; in test [6], 2.6%.

Consider `C[N+](C)(C)C1CCC1`, for which the growth inhibition was -2.4% in test [1]; -4.75% in test [2]; -1.75% in test [3]; 8.35% in test [4]; -15.1% in test [5]; 5.7% in test [6].

`CCOC(=O)c1c(-c2ccc(OC)cc2)c(C#N)c(=S)n(C2OC(COC(C)=O)C(OC(C)=O)C(OC(C)=O)C2OC(C)=O)c1-c1ccccc1` (centres undefined): the growth inhibition in test [1] is -4.6%; in test [2] it was 0.05%; in test [3] it was -3.2%; in test [4], 21.6%; in test [5], 11.9%; in test [6], 13.4%.

For the compound `CCN(CC)c1ccc2cc(-c3nc4ccccc4[nH]3)c(=O)oc2c1`, the growth inhibition in test [1] was 2%; in test [2], -5.3%; in test [3] it was 12.5%; in test [4] it was 3.15%; in test [5], 11.1%; in test [6], 2.55%.

On to `CC1=C(C(=O)Nc2ccccc2C)C(c2ccccc2C)C(C(=O)Nc2ccccc2C)=C(C)N1`, for which the growth inhibition is 67.2% in test [1]; 62.6% in test [2]; 51.8% in test [3]; 27.3% in test [4]; 64.3% in test [5]; 57.7% in test [6].

Take `COC(=O)c1ncn(Cc2ccccc2)c1O` (tested in a mixture with another compound): the growth inhibition in test [1] was 8.7%; in test [2], -2.2%; in test [3], 8.55%; in test [4], 16.3%; in test [5], 8.15%; in test [6], 36%.

As to `O=C(O)CCCSc1ccc2ccccc2c1`, the growth inhibition was 48.5% in test [1]; 3.75% in test [2]; 45.6% in test [3]; 24.9% in test [4]; 4.55% in test [5]; 38.3% in test [6].

`NC(=O)/C=C/c1ccc([N+](=O)[O-])cc1`: the growth inhibition in test [1] is 33%; in test [2], -6.85%; in test [3], -9%; in test [4], -74%; in test [5], 4.6%; in test [6], -3.4%.

With `CC1(C)C2CC=C(/C=N\Nc3ccc([N+](=O)[O-])cc3[N+](=O)[O-])C1C2` (centres undefined), the growth inhibition in test [1] is -1.5%; in test [2], 1.95%; in test [3], -2.3%; in test [4] it was -3.35%; in test [5] it was -11.6%; in test [6], -12.1%.

For the compound `O=S1OC(c2ccccc2)C(c2ccccc2)O1` (centres undefined), the growth inhibition was -2.1% in test [1]; -10.5% in test [2]; -4.55% in test [3]; 11.8% in test [4]; -1.45% in test [5]; -7.7% in test [6].

For `NC1(N)ON(c2ccc(C=O)cc2)C(c2ccc([N+](=O)[O-])cc2)S1` (centres undefined), the growth inhibition in test [1] is 18.3%; in test [2] it was 8.45%; in test [3] it was 11%; in test [4], 16.3%; in test [5], -0.7%; in test [6], 16.7%.

`CN(C)CCCn1c(=O)nc2n(-c3ccccc3)c3ccccc3nc-2c1=O`: the growth inhibition in test [1] was 9.3%; in test [2], 4.5%; in test [3], -10.4%; in test [4], 8.75%; in test [5] it was 2.35%; in test [6], -44.5%.

Consider `CCC(=O)[C@H]1CC[C@H]2[C@@H]3CCC4=CC(=O)CC[C@]4(C)[C@H]3CC[C@]12C`, for which the growth inhibition is -7.6% in test [1]; 26.9% in test [2]; 32% in test [3]; 6.5% in test [4]; 37.5% in test [5]; 2.45% in test [6].

Regarding `O=C1C2C3CCC(O3)C2C(=O)N1c1ccccn1` (centres undefined), the growth inhibition in test [1] is -26.3%; in test [2], -11.6%; in test [3], -4.85%; in test [4] it was -25.1%; in test [5], 2.25%; in test [6], 0.2%.

Turning to `COc1cc(CC(=O)O)ccc1O`, the growth inhibition is 11.8% in test [1]; -21.3% in test [2]; -26.7% in test [3]; -18.4% in test [4]; 1.45% in test [5]; -0.55% in test [6].

For the compound `CCCCn1c(=O)cc(C(=O)O)c2ccccc21`, the growth inhibition in test [1] is 1.7%; in test [2] it was -12.7%; in test [3], -0.5%; in test [4], -9.25%; in test [5], -7.9%; in test [6], 0.05%.
